{
  "source": "paper PMC4336329",
  "about": "(PLoS ONE, 2015)",
  "note": "Screen size: about 310,000 compounds; about 14,000 (4.5%) showed an effect of 50% or more. The effect is printed as a negative number. The sample holds strong results, similar compounds and a random draw of the others, so the mix is not that of the screen.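 Also: peak tail current of the secondary pulse compared with the same well before compound.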",
  "data": [
    {"molecular_target": "human ether-à-go-go-related gene (hERG) potassium channel (human, UniProt Q12809)", "sequence (Q12809 whole entry, looked up)": "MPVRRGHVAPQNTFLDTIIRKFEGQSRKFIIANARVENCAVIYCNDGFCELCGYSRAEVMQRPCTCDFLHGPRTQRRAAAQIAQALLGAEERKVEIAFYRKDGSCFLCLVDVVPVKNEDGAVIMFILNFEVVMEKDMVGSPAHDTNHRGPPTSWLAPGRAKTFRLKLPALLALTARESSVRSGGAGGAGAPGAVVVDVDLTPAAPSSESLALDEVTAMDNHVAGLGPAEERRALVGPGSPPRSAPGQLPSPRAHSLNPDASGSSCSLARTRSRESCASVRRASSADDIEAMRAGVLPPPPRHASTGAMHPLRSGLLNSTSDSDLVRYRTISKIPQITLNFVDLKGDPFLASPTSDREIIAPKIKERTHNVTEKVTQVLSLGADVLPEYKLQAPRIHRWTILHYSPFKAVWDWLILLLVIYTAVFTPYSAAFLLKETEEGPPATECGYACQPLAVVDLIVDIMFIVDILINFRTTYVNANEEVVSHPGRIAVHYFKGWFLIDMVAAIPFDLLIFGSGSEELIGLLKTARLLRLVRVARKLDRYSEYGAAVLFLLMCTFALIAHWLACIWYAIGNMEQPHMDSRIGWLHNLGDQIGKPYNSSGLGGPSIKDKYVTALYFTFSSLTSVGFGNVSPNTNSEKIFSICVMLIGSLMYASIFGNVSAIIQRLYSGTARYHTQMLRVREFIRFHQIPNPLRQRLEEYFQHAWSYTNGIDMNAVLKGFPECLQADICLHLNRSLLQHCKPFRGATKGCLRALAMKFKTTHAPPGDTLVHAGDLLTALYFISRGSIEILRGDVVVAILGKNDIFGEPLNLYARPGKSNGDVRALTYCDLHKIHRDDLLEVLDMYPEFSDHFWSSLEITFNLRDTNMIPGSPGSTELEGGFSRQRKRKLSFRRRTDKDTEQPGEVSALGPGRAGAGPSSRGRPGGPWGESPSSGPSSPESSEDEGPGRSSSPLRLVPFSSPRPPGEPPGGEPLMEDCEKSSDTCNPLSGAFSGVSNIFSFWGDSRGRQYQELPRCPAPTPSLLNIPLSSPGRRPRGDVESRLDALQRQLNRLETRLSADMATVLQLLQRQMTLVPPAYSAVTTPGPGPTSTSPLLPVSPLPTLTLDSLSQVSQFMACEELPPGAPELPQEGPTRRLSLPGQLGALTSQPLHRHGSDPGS", "assay": "primary screen, population patch clamp on CHO cells stably expressing hERG; higher = less effect of the substance", "units": {"hERG current change (%, negative = inhibition) at 10uM": "%"}, "values": [
      {"smiles": "Cc1ccc(C(=O)N/C(=C\\c2cn(S(=O)(=O)N(C)C)c3ccccc23)C(=O)NCCCn2ccnc2)cc1", "hERG current change (%, negative = inhibition) at 10uM": -28.6},
      {"smiles": "CCCSc1cc(Cl)nc(N)n1", "hERG current change (%, negative = inhibition) at 10uM": -9.06},
      {"smiles": "CCc1ccccc1NC(=S)N(CCN1CCCCCC1)Cc1ccco1", "hERG current change (%, negative = inhibition) at 10uM": -46.8},
      {"smiles": "COc1ccc(-c2nnc(SCC(=O)NC3CCCCC3)o2)cc1OC", "hERG current change (%, negative = inhibition) at 10uM": -9.47},
      {"smiles": "CC(C)n1c(SCC(=O)Nc2nc3c(s2)CCCC3)nc2c1c(=O)n(C)c(=O)n2C", "hERG current change (%, negative = inhibition) at 10uM": -59.2},
      {"smiles": "Cc1ccc(P(=O)(OCCN2CCOCC2)C(C)(C)C)o1", "note": "(stereo not drawn)", "hERG current change (%, negative = inhibition) at 10uM": -4.4},
      {"smiles": "COc1ccc(-c2noc(C(C)NS(=O)(=O)c3ccc(NC(C)=O)cc3)n2)cc1", "note": "(stereo not drawn)", "hERG current change (%, negative = inhibition) at 10uM": 17.5},
      {"smiles": "O=c1cc(N2CCCCC2)c(-c2ccccc2)nn1Cc1ccc(Cl)cc1", "hERG current change (%, negative = inhibition) at 10uM": -1.99},
      {"smiles": "COc1ccccc1NC(=S)N(Cc1ccc(C)cc1)Cc1ccccn1", "hERG current change (%, negative = inhibition) at 10uM": -39.1},
      {"smiles": "O=C(N1CCCCC1)N1CCN(S(=O)(=O)c2cccc([N+](=O)[O-])c2)CC1", "hERG current change (%, negative = inhibition) at 10uM": -15.8},
      {"smiles": "OCCC1CN(Cc2ccn[nH]2)CCN1Cc1ccc(F)c(F)c1", "note": "(stereo not drawn)", "hERG current change (%, negative = inhibition) at 10uM": 9.54},
      {"smiles": "O=C(NCc1ccccc1Cl)C(=O)NCC1OCCN1S(=O)(=O)c1cccs1", "note": "(stereo not drawn)", "hERG current change (%, negative = inhibition) at 10uM": -15},
      {"smiles": "COc1ccc(C(=O)NCCN2C(=O)S/C(=C\\c3cccnc3)C2=O)cc1[N+](=O)[O-]", "hERG current change (%, negative = inhibition) at 10uM": -63.8},
      {"smiles": "Cc1ccc(S(=O)(=O)N(CC(=O)Nc2cccnc2)c2cccc([N+](=O)[O-])c2)cc1", "hERG current change (%, negative = inhibition) at 10uM": -56.6},
      {"smiles": "Cn1c(=O)cc(SCC(=O)NCCCN2CCN(c3ccccc3F)CC2)c2ccccc21", "hERG current change (%, negative = inhibition) at 10uM": -55.5},
      {"smiles": "COc1ccc(S(=O)(=O)N(C)c2ccc(C(=O)NC3CC3)cc2)cc1", "hERG current change (%, negative = inhibition) at 10uM": -12.6},
      {"smiles": "CC(OC(=O)c1ccncc1)C(=O)Nc1cccc(Cl)c1", "note": "(stereo not drawn)", "hERG current change (%, negative = inhibition) at 10uM": -23.2},
      {"smiles": "CC(C)(c1ccccc1)c1ccc(OCC(O)CN2CCCC2)cc1.Cl", "note": "(stereo not drawn)", "hERG current change (%, negative = inhibition) at 10uM": -60.3},
      {"smiles": "Cc1oc(-c2cc(F)cc(F)c2)nc1CN1CCN(C(=O)c2ccco2)CC1", "hERG current change (%, negative = inhibition) at 10uM": -40.5},
      {"smiles": "Br.CN(CC(O)C[NH+]1CCOCC1)S(=O)(=O)[O-]", "note": "(stereo not drawn)", "hERG current change (%, negative = inhibition) at 10uM": 17},
      {"smiles": "O=C(NCc1ccco1)/C(=C\\c1cccc([N+](=O)[O-])c1)NC(=O)c1ccco1", "hERG current change (%, negative = inhibition) at 10uM": -64.7},
      {"smiles": "CN(C)CCNC(=S)Nc1cccc(Cl)c1", "hERG current change (%, negative = inhibition) at 10uM": -27},
      {"smiles": "COc1ccc(OCC(O)CNC(=O)c2ccccc2)cc1", "note": "(stereo not drawn)", "hERG current change (%, negative = inhibition) at 10uM": 9.92},
      {"smiles": "O=C(CN1CCN(S(=O)(=O)c2ccc(Br)cc2)CC1)N/N=C/c1ccc(Cl)c([N+](=O)[O-])c1", "hERG current change (%, negative = inhibition) at 10uM": -17.9},
      {"smiles": "Cn1cc(CN2CCN(Cc3ccccc3)CC2)c(-c2cccc(Cl)c2)n1", "hERG current change (%, negative = inhibition) at 10uM": -53},
      {"smiles": "Cc1cc2oc(=O)cc(CN3CCN(S(=O)(=O)/C=C/c4ccccc4)CC3)c2cc1C", "hERG current change (%, negative = inhibition) at 10uM": 1.24},
      {"smiles": "CCN(CC)CC(=O)N1c2ccccc2Sc2ccc(Cl)cc21.Cl", "hERG current change (%, negative = inhibition) at 10uM": -10.3},
      {"smiles": "COc1ccc(C(=O)CN2CCN(c3ccc(F)cc3)CC2)cc1", "hERG current change (%, negative = inhibition) at 10uM": -38.3},
      {"smiles": "Cc1ccc(OCC(=O)N2CCN(S(=O)(=O)c3ccccc3)CC2)c([N+](=O)[O-])n1", "hERG current change (%, negative = inhibition) at 10uM": -45.8},
      {"smiles": "N#Cc1ccc(Oc2ccc(S(=O)(=O)N3CCCC3)cn2)cc1", "hERG current change (%, negative = inhibition) at 10uM": -35.8},
      {"smiles": "CCn1cc(C(=O)N2CCN(c3ccc(OC)cc3)CC2)c2cc(OC)c(OC)cc2c1=O", "hERG current change (%, negative = inhibition) at 10uM": -33.8},
      {"smiles": "O=C(CSc1nncn1-c1ccccc1)Nc1ccccc1", "hERG current change (%, negative = inhibition) at 10uM": -0.536},
      {"smiles": "Cc1cccc(-c2ncc(CN3CCCC(CO)(Cc4cccc(Cl)c4)C3)cn2)c1", "note": "(stereo not drawn)", "hERG current change (%, negative = inhibition) at 10uM": -20.6}
    ]}
  ]
}
